Assay outcomes as filed in PubChem.
Hits are enriched below; roughly 2% of the tested compounds scored in any of these assays.
FUS yeast rescue: suppressors of FUS proteinopathy in yeast; S. cerevisiae FUS-expressing, growth rescue, OD600, 24 h; Potency, µM (titrated, usually from 76.6 µM), most hits filed as activators; actives 0.24% (n = 390,000); note: nearly all actives have a fitted effect of over 55% in size
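Restored growth of FUS-toxic S. cerevisiae, read as 600 nm absorbance after 24 h at 30C in galactose medium (starting OD 0.005). Controls CP55940 and DMSO.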
Abeta rescue: restores growth of yeast expressing A-beta42 peptide; AID 1347071; yeast expressing A-beta42, growth rescue, OD600, 48 h; response scale: 0% DMSO, 100% iron-clioquinol control; actives 0.063% (n = 410,000); Potency, µM (highest dose often 46.1 µM), most hits filed as activators; note: nearly all actives have a fitted effect of over 55% in size
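Growth rescue measured by 600 nm absorbance after 48 h yeast culture at 30 C with compound. Values normalized between DMSO and an equimolar ferric chloride plus clioquinol control.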
MBNL1 CUG block: MBNL1-poly(CUG) RNA binding inhibition; Q9NR56; TR-FRET MBNL1-His/biotin-(CUG)12 binding, 665/545 ratio; Potency, µM (titrated, usually from 57.5 µM), usual class: inhibitors; actives 0.036% (n = 280,000); AID 2675; active = well fitted inhibition curve with a large enough effect in the signal ratio, with a control signal flat, not every such curve was filed as active; inconclusive = small, poorly fitted or top-dose-only effect, or effect the other way, or a change in a side signal; inactive = no such curve, though single readings can be large or run the other way; the % refers to the signal ratio
Target sequence (Q9NR56 whole entry, looked up): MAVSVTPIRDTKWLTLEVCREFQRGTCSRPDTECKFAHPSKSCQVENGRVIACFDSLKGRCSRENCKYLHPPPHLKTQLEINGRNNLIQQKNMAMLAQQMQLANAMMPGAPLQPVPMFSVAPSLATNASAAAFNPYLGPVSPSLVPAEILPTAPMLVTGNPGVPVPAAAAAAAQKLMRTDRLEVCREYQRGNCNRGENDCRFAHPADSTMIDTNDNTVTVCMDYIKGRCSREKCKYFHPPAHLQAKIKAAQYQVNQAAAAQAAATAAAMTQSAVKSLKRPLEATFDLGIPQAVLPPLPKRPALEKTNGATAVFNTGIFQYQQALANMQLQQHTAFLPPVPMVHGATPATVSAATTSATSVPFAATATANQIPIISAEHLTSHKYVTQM
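Compound titration spanned 92 nM–58 uM against the MBNL1-His/biotin-(CUG)12 complex. After 60 min at room temperature with 5 nM streptavidin-XL665 and 0.055 ng/ul terbium anti-His, ratiometric 665/545 nm emission (Ex 340 nm) normalized to controls.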
GRP78 ERSR act: ER stress response induction in glioma; U87-MG GRP78 promoter luciferase reporter, 16 h; Potency, µM, usual class: activators; actives 0.02% (n = 420,000); AID 602332; note: series mostly up to about 76 µM; nearly all actives have a fitted effect of over 35% in size
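ERSR induction read as luciferase luminescence (Bright-Glo, 10 min at room temperature) in stably transfected human U87-MG glioma cells exposed to compounds for 16 h, using GRP78 as sensor.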
TDP43 rescue: rescues yeast growth from TDP-43 toxicity; TDP-43 expressing yeast growth rescue, BacTiter-Glo, 24 h; Potency, µM (doses to about 46.1 µM), actives largely listed as activators; actives 1.8% (n = 410,000); AID 652104; note: nearly all actives have a fitted effect of over 50% in size
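Cell-based yeast growth screen: TDP-43 expression induced in galactose, inoculum OD600=0.02 after raffinose pregrowth to mid-log. Read-out BacTiter-Glo luminescence at 24 hr, 30 deg C; inhibition of toxicity seen as signal increase.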
aSyn yeast inh: rescues yeast growth from alpha-synuclein toxicity; Yeast expressing alpha-synuclein, growth rescue, BacTiter-Glo, 24 h; Potency, µM (titrated, usually from 46.1 µM), actives largely listed as activators; actives 0.14% (n = 370,000); note: nearly all actives have a fitted effect of over 65% in size
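Screening used galactose-induced yeast with toxic alpha-synuclein levels, exposed to compound for 24 hr at 30 deg C. Cell growth, read with BacTiter-Glo luminescence, gave the measured signal.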
Hits are given with their value; - = inactive; ? = inconclusive; . = not tested or not shown; [ ] = dose if it differs, or a comment. Unless noted, calls come from the whole dose curve; as a rule, active = well fitted curve in the direction sought with a large enough effect; inconclusive = small, poorly fitted or top-dose-only effect, or another doubt; inactive = no such curve, though single readings can be large; an effect the other way counts as inactive or inconclusive.

SMILES	FUS yeast rescue	Abeta rescue	MBNL1 CUG block	GRP78 ERSR act	TDP43 rescue	aSyn yeast inh
O=[N+]([O-])c1ccc(Nc2nc(N/N=C\c3ccc4c(c3)OCO4)nc(N3CCCCC3)n2)cc1	?	?	-	-	11.2µM	-
COc1ccc(OC)c(-c2nnc(-c3ccc(C)o3)o2)c1	-	-	-	-	13µM	-
N/C(=N\OC(=O)CCC1CCCC1)c1ccc([N+](=O)[O-])cc1	-	-	?	-	20µM	-
CC1(C)Cc2ccccc2C(/C(=N\Nc2cccc(Cl)c2)C(N)=O)=N1	?	-	-	-	16µM	-
COc1ccc(N2CCN(CCCNC(=O)Cc3ccc(C(F)(F)F)cc3)CC2)cc1	-	.	.	.	.	.
COc1ccc(O)c(CN2CCCN(c3nc(C)c4cc(C)c(C)cc4n3)CC2)c1	.	.	.	-	.	.
O=C(CCC1CCCCC1)NNC(=O)NC12CC3CC(CC(C3)C1)C2	25µM	-	-	-	-	-
CCNC(=O)n1nccc1C(C)Oc1ccc(Cl)cc1 (configuration not stated)	-	-	-	-	11µM	-
Cc1ccc(NC(=O)c2nc(SCc3ccccc3F)ncc2Cl)cc1	.	.	.	-	.	-
CCOC(=O)c1sc(NNC(=O)c2ccc(F)cc2)nc1C	-	?	-	-	14µM	?
C=C(C)Cn1c(=S)[nH]c2ccccc2c1=O	-	-	-	-	13µM	-
CCCCN(C)S(=O)(=O)c1ccc2[nH]c(=O)oc2c1	-	.	.	.	.	.
CC(=O)Nc1ccc(N/C=C/C(=O)c2ccccc2)cc1	-	-	?	-	12.6µM	-
COc1ccc(CN2CCCC(c3nc(C)ncc3-c3ccc(F)cc3)C2)c(OC)c1OC (configuration not stated)	.	.	.	-	.	.
O=C(NCc1cccc(Cl)c1)c1ccc(-n2cncn2)c2ccoc12	-	-	.	-	35µM	-
Oc1ccc(Oc2ccc(Oc3ccc(O)cc3)cc2)cc1	-	-	-	-	20µM	-
COc1ccc(CN2CCC3(CC2)c2ccccc2[C@@H](NC(=O)c2ccco2)[C@@H]3OC)c(O)c1	.	.	.	-	.	.
C=CCN1[C@H](CC(C)C)COc2cc(N3CCSCC3)ccc2S1(=O)=O	-	.	.	.	.	.
O=C(/C=C\c1ccccc1OC(=O)c1ccccc1F)c1cc2ccccc2o1	-	-	-	?	12.6µM	-
CC1CCN(c2oc(/C=C/c3ccc(F)cc3)nc2C#N)CC1	-	-	.	-	-	.
c1ccc(OCc2nn3c(-c4ccncc4)nnc3s2)cc1	-	-	-	-	-	-
CC(=O)c1c(C)nc2ccccc2c1N	-	-	-	-	-	-
CC(C)(C)n1ncc2c(=O)n(Cc3cccc(Oc4ccccc4)c3)cnc21	.	.	.	-	.	.
COc1ccc(-n2c(SCC(=O)c3ccc4ccccc4c3)nnc2-c2ccccc2)cc1	-	.	.	.	.	.
COc1cccc(-c2nn3c(-c4ccco4)nnc3s2)c1	-	-	-	-	7.08µM	.
SMILES	FUS yeast rescue	Abeta rescue	MBNL1 CUG block	GRP78 ERSR act	TDP43 rescue	aSyn yeast inh
O=C(NC(=S)N1CCN(c2nc(-c3ccccc3)cs2)CC1)c1cncc(Br)c1	-	?	-	-	16µM	?
C[N+]1(C)CCC(OC(=O)CC(O)(c2ccccc2)C2CCCC2)C1 (configuration not stated)	.	.	.	-	.	.
CCN(CC)CCNC(=O)c1ccc(NC(=O)c2cccc(S(=O)(=O)N(C)C3CCCCC3)c2)cc1	-	-	.	-	-	-
COc1cc(=O)n2c(c1C(=O)NCc1cccc(F)c1)CCN(Cc1cccnc1)CC2	.	.	.	-	.	.
Cc1cccc(-c2cc(C(=O)NCc3ccccn3)c3ccccc3n2)c1	.	-	-	-	35µM	-
Clc1cccc(Cc2c(-c3cccc(Br)c3)nc3ccc(Br)cn23)c1	-	-	.	-	20µM	-
S=C(c1ccc(-c2cc(Cl)ccc2Cl)o1)N1CCOCC1	-	-	-	-	12.6µM	-
O=C(CSc1nnc(-c2ccccn2)o1)Nc1ccccc1	-	-	-	-	-	-
O=C(Nc1ccccc1)c1cccc2c(-c3cccnc3)coc12	-	-	.	-	14µM	-
Oc1ccc(Cl)cc1-c1cc(-c2cccc(Br)c2)n[nH]1	-	-	-	?	?	-
CCOc1cccc2sc(N3CCN(C(=O)c4ccco4)CC3)nc12	-	-	.	-	?	.
COc1cc(/C=C2\C(=O)ON=C2c2ccccc2)cc(Br)c1O	-	-	?	-	11µM	-
Cc1ccc(NC(=O)c2sccc2-n2cccc2)c(C)c1	-	-	?	-	22µM	-
COC(=O)c1c(NC(=O)C2(C)Cc3ccccc3C(=O)O2)sc2c1CCCC2 (configuration not stated)	3.98µM	-	-	-	-	-
CCN(CC)c1nc(C(N)=O)cc(-c2ccccc2)n1	-	-	-	-	-	20µM
COc1cccc(-c2nn3c(-c4ccccn4)nnc3s2)c1	-	-	-	-	15.8µM	-
COc1cc(-c2nnc(SCC(=O)N3C(C)CCCC3C)o2)cc(OC)c1OC (configuration not stated)	-	.	.	.	.	.
S=c1[nH]c2ccccc2n1Cc1ccccc1	-	11µM	-	-	?	-
COc1ccccc1NC(=O)c1cc2ccccc2o/c1=N\O	.	-	-	-	18µM	-
CC(C)(C)C1CCc2nc(NC(=O)Cc3ccc(Cl)cc3)sc2C1 (configuration not stated)	-	?	.	-	-	.
O=C(CSc1nnc(-c2ccc(F)cc2)o1)Nc1ccccc1N1CCOCC1	-	-	.	-	22.4µM	?
CC(C)(C)c1ccc(OCCNC(=S)Nc2ccccc2)cc1	-	-	-	-	12.6µM	-
c1ccc2c(c1)Cn1c-2nc2ccccc21	-	-	-	-	-	-
O=C(CSc1ncccn1)N/N=C/c1ccc(OC2CSC2)cc1	-	-	-	-	11µM	-
CC(/C=N/NC(=O)c1cc(-c2ccncc2)nc2ccccc12)=C\c1ccco1	28µM	-	-	-	-	-
SMILES	FUS yeast rescue	Abeta rescue	MBNL1 CUG block	GRP78 ERSR act	TDP43 rescue	aSyn yeast inh
Clc1ccccc1-c1nc(-c2ccccc2)n[nH]1	-	-	-	-	13µM	-
COC(=O)CSc1nnc(-c2n[nH]c3c2CCC3)n1N	-	.	.	.	.	.
O=C(NCCCN1CCOCC1)c1cnn(-c2ncc3c(n2)-c2ccccc2CC3)c1C1CC1	.	.	.	-	.	.
Oc1ccccc1-c1n[nH]c(-c2ccccc2O)n1	.	-	.	-	-	-
COc1ccc(-c2sc3ccc(N4CCOCC4)cc3c2C#CCO)cc1	-	-	.	-	14.1µM	-
COC(=O)c1sccc1NC(=O)Nc1ccc(C)cc1	-	-	-	-	?	-
